7 molecules from the supplement of paper PMC10127200 can be followed below.

Each structure is given as a SMILES string. Where a name gives a salt, the structure may show the parent alone.

The subject of this experiment is DU145. Description: Euclidean distance of Cell Painting phenotypic profile (signed KS, 77 features) to DMSO centroid (dimensionless distance); 5 or 10 uM (library dependent); higher = stronger phenotypic change vs DMSO (phenoactivity). To be noted: 48 h. A digest of the protocol: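 Phenoactivity is defined as the Euclidean distance from a compound profile to the median vehicle profile. Each profile comprised 77 Harmony features, scored as signed Kolmogorov-Smirnov statistics versus same-plate vehicle wells, then plate-position corrected, correlation-weighted and replicate-averaged at the top dose. Five cancer lines and one healthy fibroblast line were exposed to library compounds for 48 h at 10 or 5 uM (0.1% DMSO final).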
On to `CC(C)c1c(C(=O)Nc2ccccc2)c(-c2ccccc2)c(-c2ccc(F)cc2)n1CC[C@@H](O)C[C@@H](O)CC(=O)O` [atorvastatin], for which the Euclidean distance amounted to 3.44.
With `C[C@@H]1CC(=O)NN=C1c1ccc(NN=C(C#N)C#N)cc1` [Levosimendan] the figure was 1.3; with `CCN1CCCC1CNC(=O)c1cc(S(=O)(=O)CC)c(N)cc1OC` (configuration not stated) [Amisulpride], 1.15.
The result for `NS(=O)(=O)NCCNc1nonc1/C(=N/O)Nc1ccc(F)c(Br)c1` reads 1.07; that for `CCCCOCCOCCOCc1cc2c(cc1CCC)OCO2` [Piperonyl butoxide], 0.875; that for `CCN(CC)CCNC(=O)c1ccc(N)cc1` [Procainamide HCl], 0.74.
The result for `CN1[C@@H]2CC[C@H]1C[C@@H](OC(c1ccccc1)c1ccccc1)C2` [Benztropine mesylate] reads 1.51.
